# Laboratory results published in the supplement of paper PMC10646978.
# ± gives the standard deviation.
# Tested on: RAW-Dual (murine macrophage reporter line)
# Assay: NF-kB reporter (SEAP) activity fold change vs agonist alone; higher = enhanced NF-kB activity
# Details: modulator concentration 10 µM; agonist: CpG ODN 1826 0.5 ug/mL
# Outline: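 RAW-Dual murine macrophage reporter cells were seeded at 50 000 per well in 384-well plates and pre-incubated 1 hour at 37 °C with compound pin-transferred to 10 μM final. After 1 hour, a PRR agonist was added and cells incubated overnight. Supernatant NF-κB (SEAP, QUANTI-Blue, 620 nm absorbance) and IRF (Lucia luciferase, QUANTI-Luc, luminescence) signals were divided by the mean agonist-only control on the same plate to give fold change. Two replicate plates were averaged, with errors by propagation.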
row,Compound,NF-kB reporter
1,Fc1ccccc1C=NNc1nc(-c2ccccc2)cc(-c2ccccc2)n1,1.03 ± 0.25
2,Cc1cnc2c(c1NCCCO)c(=O)n(C)c(=O)n2C,1.1 ± 0.1
3,COc1ccc2sc(C)[n+](CCCS(=O)(=O)[O-])c2c1,0.951 ± 0.088
4,Cc1cc(C(=O)Nc2ccccc2S(C)(=O)=O)no1,1.17 ± 0.069
5,CCC(=O)Nc1ccc(S(=O)(=O)N2CCSC(c3ccccc3C)CC2)c(C)c1 (stereo not given),0.688 ± 0.045
6,CCCCCN(CCCCC)C(=O)C(CCC(=O)[O-])NC(=O)c1ccc(Cl)c(Cl)c1 (stereo not given) [Prestw-915],1.02 ± 0.064
7,Cc1cccc(C)c1OCC(C)N.Cl (stereo not given),1.17 ± 0.25
8,CC(=O)Nc1nnc(S(N)(=O)=O)s1,1.57 ± 0.56
9,CN(C(=NS(=O)(=O)c1ccccc1)c1ccccc1)c1ccc(O)cc1,1.05 ± 0.19
10,Cl.Cl.Cn1cc(CNCC2CCN(c3ncc(C(=O)NO)cn3)CC2)c2ccccc21,1.84 ± 0.11
11,COc1cc2c(cc1Cc1cccc(Cl)c1F)c(=O)c(C(=O)O)cn2[C@H](CO)C(C)C,0.941 ± 0.14
12,O=C1CNC(=O)N1CC(O)Cn1c2ccc(Br)cc2c2cc(Br)ccc21 (stereo not given),0.998 ± 0.091
13,Cc1ccc(CNC(=O)CN(c2cccc3ccccc23)S(C)(=O)=O)cc1,0.97 ± 0.078
14,CN1CCC(COc2cnc(-c3cccc(Cn4nc(-c5cccc(C#N)c5)ccc4=O)c3)nc2)CC1,0.884 ± 0.28
15,Cc1cc(-n2cc(C(=O)N3CCOCC3)nn2)ccc1F,1.06 ± 0.33
16,COc1ccc(-c2oc(N=Cc3ccccc3O)c(C#N)c2-c2ccc(OC)cc2)cc1,0.895 ± 0.075
17,O=C(Oc1ccc(C=Nc2ccc([N+](=O)[O-])cc2)cc1)c1ccccc1,0.769 ± 0.061
18,COc1ccc(Br)cc1C(=O)Nc1cc(C(F)(F)F)cc(C(F)(F)F)c1,1.2 ± 0.11
19,Cc1ccc(-n2c(C)cc(C=NNC(=O)CN3CCOCC3)c2C)c(C)c1,0.928 ± 0.084
20,CC1=C(C(=O)Nc2cccc(C)n2)C(c2ccsc2)C2=C(CC(C)(C)CC2=O)N1 (stereo not given),1.04 ± 0.16

row,Compound,NF-kB reporter
1,Cc1oncc1CNC(=O)c1ccc(C(C)(C)C)cc1,1.18 ± 0.089
2,O=C(NN=Cc1c(O)ccc2ccccc12)c1ccccc1Br,1.43 ± 0.11
3,Cc1cc(C)nc(Nc2ncc(O)n2-c2ccc(F)cc2)n1,1.11 ± 0.087
4,CNCCC[C@]12CC[C@H](c3ccccc31)c1ccccc12 [Prestw-346],0.726 ± 0.082
5,CCOC(=O)N1CCN(C(=O)C2CCN(Cc3ccc(C)o3)CC2)CC1,0.941 ± 0.15
6,CCNC(=O)CCC/C=C\C[C@@H]1[C@@H](/C=C/C(O)CCc2ccccc2)[C@@H](O)C[C@@H]1O (stereo not given in full),0.953 ± 0.059
7,CC(=O)Oc1ccc2c(C)c(Cl)c(=O)oc2c1C,1.14 ± 0.24
8,CC(=O)Nc1ccc(C(=O)CSc2nnc[nH]2)cc1,0.771 ± 0.06
9,CCN(CC)c1ccc(-c2noc(CN3CCSCC3)n2)cn1,0.986 ± 0.055
10,Cc1cc(OC2CCN(S(=O)(=O)CCc3ccccc3)C2)cc(=O)n1C (stereo not given),1.13 ± 0.069
11,CCOC(=O)C1CCN(C(=O)c2ccc(C#CC(C)(C)O)cc2)CC1,0.747 ± 0.063
12,COC(=O)[C@H](c1ccccc1Cl)N1CCc2sccc2C1.O=S(=O)(O)O,0.811 ± 0.21
13,CN1CCC(OC(c2ccccc2)c2ccccc2)CC1.Cl,0.827 ± 0.31
14,CNCCCN1c2ccccc2CCc2ccccc21.Cl,0.462 ± 0.11
15,Cc1cccc2sc(OC3CN(C(=O)Nc4ccccc4C(F)(F)F)C3)nc12,0.912 ± 0.047
16,NC(=O)c1ccccc1O,1.18 ± 0.28
17,CSCCC(NC(C)=O)C(=O)NC1CCN(c2nc(C)nc3c2CCCC3)CC1 (stereo not given),0.836 ± 0.061
18,CCOC(=O)C1=C(C)N(CC(C)C)C(=O)C1=Cc1cccc(Br)c1,1.05 ± 0.11
19,Cc1cccc(C(=O)NC2CCC(F)(F)CC2)c1,1.07 ± 0.068
20,CCOC(C#CCN(CC)CC)(c1ccccc1)c1ccccc1.Cl,0.215 ± 0.018

# Same assay, conditions: modulator concentration 10 µM; agonist: LPS 0.1 ug/mL
row,Compound,NF-kB reporter
1,Fc1ccccc1C=NNc1nc(-c2ccccc2)cc(-c2ccccc2)n1,1.19 ± 0.094
2,Cc1cnc2c(c1NCCCO)c(=O)n(C)c(=O)n2C,1.01 ± 0.088
3,COc1ccc2sc(C)[n+](CCCS(=O)(=O)[O-])c2c1,1.08 ± 0.074
4,Cc1cc(C(=O)Nc2ccccc2S(C)(=O)=O)no1,1.04 ± 0.08
5,CCC(=O)Nc1ccc(S(=O)(=O)N2CCSC(c3ccccc3C)CC2)c(C)c1 (stereo not given),0.88 ± 0.11
6,CCCCCN(CCCCC)C(=O)C(CCC(=O)[O-])NC(=O)c1ccc(Cl)c(Cl)c1 (stereo not given) [Prestw-915],0.954 ± 0.096
7,Cc1cccc(C)c1OCC(C)N.Cl (stereo not given),1.25 ± 0.23
8,CC(=O)Nc1nnc(S(N)(=O)=O)s1,1.08 ± 0.18
9,CN(C(=NS(=O)(=O)c1ccccc1)c1ccccc1)c1ccc(O)cc1,1.39 ± 0.11
10,Cl.Cl.Cn1cc(CNCC2CCN(c3ncc(C(=O)NO)cn3)CC2)c2ccccc21,1.72 ± 0.15
11,COc1cc2c(cc1Cc1cccc(Cl)c1F)c(=O)c(C(=O)O)cn2[C@H](CO)C(C)C,1.04 ± 0.27
12,O=C1CNC(=O)N1CC(O)Cn1c2ccc(Br)cc2c2cc(Br)ccc21 (stereo not given),0.791 ± 0.068
13,Cc1ccc(CNC(=O)CN(c2cccc3ccccc23)S(C)(=O)=O)cc1,1.03 ± 0.098
14,CN1CCC(COc2cnc(-c3cccc(Cn4nc(-c5cccc(C#N)c5)ccc4=O)c3)nc2)CC1,1 ± 0.055
15,Cc1cc(-n2cc(C(=O)N3CCOCC3)nn2)ccc1F,1.1 ± 0.075
16,COc1ccc(-c2oc(N=Cc3ccccc3O)c(C#N)c2-c2ccc(OC)cc2)cc1,1.21 ± 0.079
17,O=C(Oc1ccc(C=Nc2ccc([N+](=O)[O-])cc2)cc1)c1ccccc1,0.967 ± 0.089
18,COc1ccc(Br)cc1C(=O)Nc1cc(C(F)(F)F)cc(C(F)(F)F)c1,0.99 ± 0.096
19,Cc1ccc(-n2c(C)cc(C=NNC(=O)CN3CCOCC3)c2C)c(C)c1,1.11 ± 0.1
20,CC1=C(C(=O)Nc2cccc(C)n2)C(c2ccsc2)C2=C(CC(C)(C)CC2=O)N1 (stereo not given),1.02 ± 0.057

row,Compound,NF-kB reporter
1,Cc1oncc1CNC(=O)c1ccc(C(C)(C)C)cc1,1.1 ± 0.083
2,O=C(NN=Cc1c(O)ccc2ccccc12)c1ccccc1Br,1.24 ± 0.091
3,Cc1cc(C)nc(Nc2ncc(O)n2-c2ccc(F)cc2)n1,1.1 ± 0.13
4,CNCCC[C@]12CC[C@H](c3ccccc31)c1ccccc12 [Prestw-346],0.842 ± 0.063
5,CCOC(=O)N1CCN(C(=O)C2CCN(Cc3ccc(C)o3)CC2)CC1,1.04 ± 0.089
6,CCNC(=O)CCC/C=C\C[C@@H]1[C@@H](/C=C/C(O)CCc2ccccc2)[C@@H](O)C[C@@H]1O (stereo not given in full),0.965 ± 0.076
7,CC(=O)Oc1ccc2c(C)c(Cl)c(=O)oc2c1C,1.01 ± 0.08
8,CC(=O)Nc1ccc(C(=O)CSc2nnc[nH]2)cc1,0.877 ± 0.072
9,CCN(CC)c1ccc(-c2noc(CN3CCSCC3)n2)cn1,1.15 ± 0.099
10,Cc1cc(OC2CCN(S(=O)(=O)CCc3ccccc3)C2)cc(=O)n1C (stereo not given),0.929 ± 0.088
11,CCOC(=O)C1CCN(C(=O)c2ccc(C#CC(C)(C)O)cc2)CC1,0.845 ± 0.041
12,COC(=O)[C@H](c1ccccc1Cl)N1CCc2sccc2C1.O=S(=O)(O)O,0.993 ± 0.28
13,CN1CCC(OC(c2ccccc2)c2ccccc2)CC1.Cl,1.17 ± 0.061
14,CNCCCN1c2ccccc2CCc2ccccc21.Cl,1.14 ± 0.11
15,Cc1cccc2sc(OC3CN(C(=O)Nc4ccccc4C(F)(F)F)C3)nc12,1.13 ± 0.089
16,NC(=O)c1ccccc1O,1.01 ± 0.051
17,CSCCC(NC(C)=O)C(=O)NC1CCN(c2nc(C)nc3c2CCCC3)CC1 (stereo not given),1.06 ± 0.086
18,CCOC(=O)C1=C(C)N(CC(C)C)C(=O)C1=Cc1cccc(Br)c1,1.04 ± 0.069
19,Cc1cccc(C(=O)NC2CCC(F)(F)CC2)c1,0.934 ± 0.082
20,CCOC(C#CCN(CC)CC)(c1ccccc1)c1ccccc1.Cl,0.353 ± 0.049
